Experimental data published in PubChem BioAssay AID686978 (National Center for Advancing Translational Sciences (NCATS), 2013).
Out of some 420,000 compounds screened, about 64,000 (15%) were called active. About 27% were inconclusive and are not listed. Calls follow the shape of the dose curve; as a rule, active = well fitted inhibition curve with a large enough effect; inconclusive = small, poorly fitted or top-dose-only effect; inactive = flat fitted curve, though single readings scatter. Only a sample is shown.

Test: qHTS for Inhibitors of human tyrosyl-DNA phosphodiesterase 1 (TDP1): qHTS in cells in absence of CPT; also: nearly all actives have a fitted effect of over 55% in size
Conditions: DT40 Tdp1-/- hTDP1 cells, no CPT, ATP luminescence, 48 h; activity change, negative = growth inhibition: at 46.2 µM (top of the series)
Summary of the method: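 A cellular qHTS used chicken DT40 cells lacking endogenous Tdp1 but carrying stably transfected human TDP1. Compounds were applied without camptothecin, and cell growth kinetics were judged by ATP-dependent luminescence after ≥48 hr.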
% is scaled to controls: 0 for no effect and ±100 for the full control effect; potency is read from the fitted curve at half-maximal effect.

| Compound | Potency | activity change, negative = growth inhibition |
| --- | --- | --- |
| O=C(CCNS(=O)(=O)c1ccccc1)NCCCc1ccccc1 |  | 15.1% (inactive) |
| Cc1nn(Cc2ccccc2)c(C)c1C(=O)N1CCN(CC(=O)Nc2ccccc2Cl)CC1 | 23.1 µM (active) |  |
| Cc1cc(C)cc(C(=O)NCCN2CCOCC2)c1 |  | -4.83% (inactive) |
| Cn1cc[n+](C)c1COc1ccc(C=O)cc1 |  | 2.67% (inactive) |
| O=C1C2C3C=CC(C3)C2C(=O)N1c1ccc(S(=O)(=O)Nc2nccs2)cc1 (centres undefined) |  | -7.53% (inactive) |
| CC(=O)Nc1ccc2nc(SCCOc3cc(C)cc(C)c3)sc2c1 | 16.4 µM (active) |  |
| CCCn1nc(NS(=O)(=O)c2ccccc2)c2cc3cc(C)ccc3nc21 |  | -7.69% (inactive) |
| O=C(Nc1cccc(S(=O)(=O)NC2=NCCC2)c1)C1CCCCC1 |  | 21.7% (inactive) |
| CCCn1c(SCC(N)=O)nnc1C(C)C |  | -8.78% (inactive) |
| Cc1ccc(S(=O)(=O)C2C(=O)NC3(C)CC2c2ccccc2O3)cc1 (centres undefined) |  | -3.39% (inactive) |
| CCCC(NS(=O)(=O)c1ccc(OC)cc1)C(=O)O (centres undefined) |  | -6.51% (inactive) |
| CC(C)(C)NC(=O)C(=O)NCc1ccncc1 |  | -15.4% (inactive) |
| COc1ccc(Br)cc1C(=O)NC(=S)Nc1cc(-c2nc3ccccc3[nH]2)ccc1C | 14.6 µM (active) |  |
| COc1ccc(CNC(=O)c2cc3c(=O)[nH]c4ccc(C)cc4c3s2)c(OC)c1 | 20.6 µM (active) |  |
| COc1ccc(C(C)(NC(C)=O)c2nc(-c3ccc(S(C)(=O)=O)cc3)cs2)cc1 (centres undefined) |  | -20.1% (inactive) |
| O=C(CN1CCN(C(=O)c2ccco2)CC1)Nc1ccc2c(c1)OCO2 |  | 4.43% (inactive) |
| Cn1cnc([N+](=O)[O-])c1Nc1ccccc1O |  | -17.2% (inactive) |
| Cc1ccc(NCc2n[nH]c(=S)n2-c2ccccc2)cc1Cl |  | -9.32% (inactive) |
| CCOC(=O)C1(Cc2ccccc2C)CCCN(C(=O)CN2C(=O)CSC2=O)C1 (centres undefined) |  | -8.61% (inactive) |
| CCOC(=O)c1ccccc1NC(=O)CSc1nc2ccccc2c(=O)[nH]1 |  | -14% (inactive) |
| Cc1c(OC(C)C(=O)N[C@@H](Cc2ccccc2)C(=O)O)ccc2c3c(c(=O)oc12)CCCC3 (some centres undefined) |  | 2.69% (inactive) |
| Cc1cccc(-c2nnc(SCC(=O)O)n2Cc2ccccc2)c1 |  | 4.53% (inactive) |
| COc1ccc(-n2nnnc2SCC(=O)NCc2cccs2)cc1 |  | 4.79% (inactive) |
| C=CCOC(=O)C1=C(C)N=C2SCCC(=O)N2C1/C=C/c1ccccc1OC (centres undefined) |  | -1.5% (inactive) |
| COc1ccc(C(=O)COC(=O)CNC(=O)c2cccs2)cc1Br |  | 2.17% (inactive) |
| CC(=O)c1ccc(N2C(=NC(=O)C(C)C)SC3CS(=O)(=O)CC32)cc1 (centres undefined) |  | -9.09% (inactive) |
| CC1CCc2c(c3ccccc3[nH]c2=O)O1 (centres undefined) |  | 1.73% (inactive) |

| Compound | Potency | activity change, negative = growth inhibition |
| --- | --- | --- |
| CN1CCN(Cc2c(O)ccc3c2oc(=O)c2ccccc23)CC1 | 11.6 µM (active) |  |
| CC(=O)Nc1ccccc1Sc1ccc2c3c(cccc13)C(=O)N(c1ccc(C)cc1)C2=O | 16.4 µM (active) |  |
| COc1ccc(CCN2C(=O)c3[nH]nc(-c4ccccc4O)c3C2c2ccc(C)cc2)cc1OC (centres undefined) | 18.4 µM (active) |  |
| Cc1c(-c2cccc(NC(=O)C(C)(C)C)c2)nc2ncccn12 |  | -3.43% (inactive) |
| N#CC(Cc1cc2ccccc2n1S(=O)(=O)c1ccccc1)OCc1ccccc1 (centres undefined) |  | -27.1% (inactive) |
| CC1(C(=O)NS(=O)(=O)c2ccc(C#N)cc2)CCN1C(=O)c1ccc(C2CCCCC2)cc1 (centres undefined) |  | -14.8% (inactive) |
| CC(NC(=O)Nc1ccccc1)C(c1cccs1)N1CCN(c2ccccc2)CC1 (centres undefined) | 23.1 µM (active) |  |
| O=C1CC(c2ccccc2)C(=O)N1c1cccc(O)c1 (centres undefined) |  | -3.05% (inactive) |
| OCCC1CN(Cc2ccccc2-c2ccco2)CCN1Cc1ccsc1 (centres undefined) |  | -34.4% (inactive) |
| COC(=O)CSc1nnc(NC(=O)CCc2ccccc2)s1 |  | -27.7% (inactive) |
| CCOC(=O)c1cnc2[nH]c3ccccc3n2c1=O |  | -6.89% (inactive) |
| Cc1coc2c1c(C)cc1oc(=O)c(CC(=O)NCC(=O)N[C@H](C(=O)O)C(C)C)c(C)c12 |  | 23.9% (inactive) |
| CCOc1cc2[nH]c(=O)n(Cc3ccc(C(=O)NCCCN4CCCC4=O)cc3)c(=O)c2cc1OCC |  | -28.4% (inactive) |
| O=C(Nc1ccc(F)cc1)C(=O)c1cn(CC(=O)N2CCOCC2)c2ccccc12 |  | 2.69% (inactive) |
| O=C(NCc1ccco1)/C(=C/c1cccc([N+](=O)[O-])c1)NC(=O)c1ccco1 |  | -7.01% (inactive) |
| CN(C(=O)CSc1nc2ccccc2n1Cc1ccccc1C#N)c1ccccc1 | 18.4 µM (active) |  |
| Cc1ccc2nc(C)c3c(c2c1)N(c1ccccc1)CC3 | 13 µM (active) |  |
| O=C(N/N=C/c1c[nH]c2ccccc12)c1ccccc1O |  | -15.3% (inactive) |
| COc1ccc(NC(=O)c2cc(-c3ccc(C)cc3)on2)cc1 |  | 3.31% (inactive) |
| COc1ccccc1NC(=O)C1=C(C)Nc2ncnn2C1c1sccc1C (centres undefined) |  | -1.49% (inactive) |
| Cc1cccc(NC(=O)CSCC(=O)Nc2nnc(C3CC3)s2)c1 |  | 5.18% (inactive) |
| COc1cccc(CNC(=O)CCC2CCCN(C(=O)c3cc(C)[nH]n3)C2)c1 (centres undefined) |  | -16.4% (inactive) |
| CC1(C)Oc2ccc3ccc(=O)oc3c2/C(=C/NCCO)C1=O |  | -13.1% (inactive) |
| COc1ccc(C(=O)NC(=S)N2CCNC(=O)C2CC(=O)OC(C)C)cc1 (centres undefined) |  | 10.8% (inactive) |
| COc1ccc(-c2nc3sc(CCNS(=O)(=O)c4ccc(F)c(C)c4)c(C)n3n2)cc1 | 20.6 µM (active) |  |
| O=C(c1ccc(F)cc1)n1cc(C(=S)N2CCOCC2)c2ccccc21 | 11.6 µM (active) |  |
| CC(=O)c1sc2nc(SCC(=O)N3CCCCC3)[nH]c(=O)c2c1C |  | -1.59% (inactive) |
